The source of these data is PubChem BioAssay.

Molecules are shown by their SMILES. Unmarked numbers belong to inactive results. For some of these results: Measured potencies and affinities stand elsewhere. The source made the active and inactive calls. Unless noted, no rule for the calls is given here.

Test [1] can be described thus: antimalarial activity against Dd2 strain (AID 2302;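 active = growth inhibition above 50% at the single 2 µM test dose, taken to imply half-maximal potency below 2 µM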;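 also: 0% = DMSO untreated growth and 100% = chloroquine plus artemisinin killed control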). To be noted: P. falciparum Dd2 in RBCs, LDH growth readout, 72 h; at 2 µM; active compounds read high.
Test [2] is described as follows: human hepatoma cell viability loss – ATP luminescence, cytotoxicity control for P. falciparum antimalarial project, primary screen (AID 2303;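 active = inhibition above 50%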;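 also: 0% = DMSO wells and 100% = digitonin-killed cells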). To be noted: HepG2 viability, 24-48 h, at 10 µM, active compounds read high.
For test [3], the target named is L-lactate dehydrogenase (Plasmodium falciparum (isolate CDC / Honduras)) (UniProt Q27743). In words: PfLDH activity inhibition – cell lysate, 3D7 strain, counter-screen for P. falciparum growth inhibition project (AID 2304).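 Also: 0% = vehicle and 100% = reference inhibitor.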 The note with it: P. falciparum 3D7 crude extract, LDH APAD/NBT absorbance; at 2 µM; active compounds read high. Background: Counterscreens check selectivity or assay interference.

Test [4] is described as follows: inhibition of 3D7 malaria parasite growth – strain 3D7 (AID 2306).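 Also: 0% = DMSO wells and 100% = chloroquine plus artemisinin control wells.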 To be noted: P. falciparum 3D7 erythrocytic growth, LDH absorbance, 72 h; at 2 µM; active compounds read high.
Test [5] deals with Calcium-dependent protein kinase 1 (Plasmodium falciparum (isolate 3D7)) (UniProt P62344). As to the kind of experiment: PfCDPK1 kinase inhibitors, biochemical, TCAMS library (AID 1159585; cut-off not given, nearly all actives have IC50 up to about 0.98 µM;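 also: inhibitors leave more ATP so luminescence rises with inhibition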). To be noted: recombinant PfCDPK1, Kinase-Glo ATP depletion luminescence. For orientation: Kinase-Glo measures the ATP left after a reaction by luminescence.
In test [6] the target is Plasmodium falciparum protein kinase 6 (PK6, PF3D7_1337100) (UniProt Q8IDW1). As to the kind of experiment: PfPK6 kinase inhibitors, biochemical, TCAMS library (AID 1159586). To be noted: recombinant PfPK6, Kinase-Glo ATP depletion luminescence.
Test [7] concerns the target Protein kinase 7 (PK7), Plasmodium falciparum 3D7 (PF3D7_0213400) (UniProt Q7YTF7). As to the kind of experiment: inhibition of Plasmodium PK7 catalytic activity – biochemical, TCAMS antimalarial set, Kinase-Glo luminescence (AID 1159587). To be noted: recombinant PfPK7, Kinase-Glo ATP depletion luminescence.
Test [8] addresses Calcium-dependent protein kinase 4 (Plasmodium falciparum (isolate 3D7)) (UniProt Q8IBS5). In words: PfCDPK4 kinase inhibitors, biochemical, TCAMS library (AID 1159588; cut-off not given, nearly all actives have IC50 up to about 0.91 µM). To be noted: recombinant PfCDPK4, Kinase-Glo ATP depletion luminescence.

Calcium-dependent protein kinase 1 (Plasmodium falciparum (isolate 3D7)), sequence (P62344 whole entry, looked up): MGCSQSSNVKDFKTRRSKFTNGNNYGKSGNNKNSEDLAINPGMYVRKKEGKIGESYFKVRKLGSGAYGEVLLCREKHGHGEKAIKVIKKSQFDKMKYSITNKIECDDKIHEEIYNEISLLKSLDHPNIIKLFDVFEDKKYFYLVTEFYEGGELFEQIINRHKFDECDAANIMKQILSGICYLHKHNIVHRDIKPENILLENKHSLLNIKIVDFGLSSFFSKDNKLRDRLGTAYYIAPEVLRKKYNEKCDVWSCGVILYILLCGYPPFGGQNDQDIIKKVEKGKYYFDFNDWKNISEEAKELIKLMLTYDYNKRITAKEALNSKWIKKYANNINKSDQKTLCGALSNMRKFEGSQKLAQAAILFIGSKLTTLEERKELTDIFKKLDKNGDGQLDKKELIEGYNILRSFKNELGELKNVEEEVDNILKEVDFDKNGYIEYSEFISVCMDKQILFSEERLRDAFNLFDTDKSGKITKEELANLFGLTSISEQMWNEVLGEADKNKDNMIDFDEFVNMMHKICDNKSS
Plasmodium falciparum protein kinase 6 (PK6, PF3D7_1337100), sequence (Q8IDW1 1-305): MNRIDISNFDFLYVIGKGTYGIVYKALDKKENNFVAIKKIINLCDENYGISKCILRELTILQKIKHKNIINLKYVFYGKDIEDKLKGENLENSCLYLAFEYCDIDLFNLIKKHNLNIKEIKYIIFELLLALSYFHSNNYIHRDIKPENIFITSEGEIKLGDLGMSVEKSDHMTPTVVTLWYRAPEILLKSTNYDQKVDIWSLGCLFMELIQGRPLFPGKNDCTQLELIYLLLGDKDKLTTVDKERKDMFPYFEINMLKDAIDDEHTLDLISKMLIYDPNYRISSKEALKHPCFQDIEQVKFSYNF
Calcium-dependent protein kinase 4 (Plasmodium falciparum (isolate 3D7)), sequence (Q8IBS5 whole entry, looked up): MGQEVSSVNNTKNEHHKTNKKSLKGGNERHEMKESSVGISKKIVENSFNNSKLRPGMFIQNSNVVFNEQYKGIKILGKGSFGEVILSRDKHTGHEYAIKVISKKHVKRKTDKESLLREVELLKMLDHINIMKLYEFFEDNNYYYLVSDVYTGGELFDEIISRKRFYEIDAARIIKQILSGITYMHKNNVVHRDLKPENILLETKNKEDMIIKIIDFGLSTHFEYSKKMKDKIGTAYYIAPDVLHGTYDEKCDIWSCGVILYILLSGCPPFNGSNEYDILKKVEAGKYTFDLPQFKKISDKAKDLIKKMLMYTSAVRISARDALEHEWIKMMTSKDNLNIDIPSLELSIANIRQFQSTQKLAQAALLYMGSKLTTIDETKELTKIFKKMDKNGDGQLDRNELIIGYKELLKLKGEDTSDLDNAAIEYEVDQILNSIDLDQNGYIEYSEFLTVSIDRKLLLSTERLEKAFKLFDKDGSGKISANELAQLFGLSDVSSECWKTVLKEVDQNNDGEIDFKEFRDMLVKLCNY
L-lactate dehydrogenase (Plasmodium falciparum (isolate CDC / Honduras)), sequence (Q27743 whole entry, looked up): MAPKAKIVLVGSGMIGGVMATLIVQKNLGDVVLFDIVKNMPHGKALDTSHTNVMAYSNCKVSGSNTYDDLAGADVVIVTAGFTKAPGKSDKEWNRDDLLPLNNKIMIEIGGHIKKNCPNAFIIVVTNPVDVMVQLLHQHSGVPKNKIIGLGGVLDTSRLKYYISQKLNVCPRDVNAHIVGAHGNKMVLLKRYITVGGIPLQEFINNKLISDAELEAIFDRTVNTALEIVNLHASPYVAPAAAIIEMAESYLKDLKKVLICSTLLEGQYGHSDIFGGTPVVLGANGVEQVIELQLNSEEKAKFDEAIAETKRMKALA
Protein kinase 7 (PK7), Plasmodium falciparum 3D7 (PF3D7_0213400), sequence (Q7YTF7 1-343): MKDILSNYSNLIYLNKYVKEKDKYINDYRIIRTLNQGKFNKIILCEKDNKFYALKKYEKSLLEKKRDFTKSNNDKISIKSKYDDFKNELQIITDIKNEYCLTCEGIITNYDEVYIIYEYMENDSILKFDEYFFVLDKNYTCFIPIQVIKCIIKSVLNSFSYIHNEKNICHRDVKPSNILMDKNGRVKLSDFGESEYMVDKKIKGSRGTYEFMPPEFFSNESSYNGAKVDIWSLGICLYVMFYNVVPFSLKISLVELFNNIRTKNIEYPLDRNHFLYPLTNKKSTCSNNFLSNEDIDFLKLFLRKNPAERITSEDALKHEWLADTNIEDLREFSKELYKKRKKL

Take `Cc1ccc(C(=O)Nc2ccc(F)cc2)cc1-c1nc(NC2CC(C)(C)NC(C)(C)C2)nc2c1ccc(=O)n2-c1c(F)cccc1F`: the growth inhibition in test [1] was 96% (active); in test [4] it was 89% (active). Further, the inhibition is 16% in test [2] and -2% in test [3]. In addition, the result in test [5], in test [6], in test [7] and in test [8] was inactive.
For the compound `O=C(Nc1cccc(-c2ccc(-c3nc4ccc(F)cc4[nH]3)cc2)c1)Nc1ccc(Cl)c(Cl)c1`, the growth inhibition in test [1] is 49%; in test [4] it was 100% (active). For the same compound, the inhibition in test [2] was 79% (active); in test [3], 3%. Further, the result in test [5], in test [6], in test [7] and in test [8] was inactive.
On to `O=C1CCCN1CCCNCc1cccc(-c2ccc(-c3nc4ccc(C(F)(F)F)cc4[nH]3)cc2)c1`, for which the figures for the growth inhibition in test [1] and in test [4] were 96% (active) and 101% (active), respectively. The inhibition in test [2] was 15%; in test [3], -3%. In addition, the outcome in test [5], in test [6], in test [7] and in test [8] was inactive.
As to `CCOC(=O)c1[nH]c(-c2ccccc2)nc1NC(=S)NC1CCCCC1`, the growth inhibition in test [1] was 1%; in test [4], 96% (active). Further, the inhibition is 6% in test [2] and 1% in test [3]. In addition, the result in test [5], in test [6], in test [7] and in test [8] was inactive.
Consider `O=C(Nc1cccnc1)c1ccc(-c2cc3ccncc3cc2OC2CCNCC2)s1`, for which the growth inhibition was 12% in test [1] and 97% (active) in test [4]. Moreover, the values for the inhibition in test [2] and in test [3] were -5% and 1%, respectively. For the same compound, the outcome in test [5], in test [6], in test [7] and in test [8] was inactive.
Regarding `O=C(NC(Nc1ccc([N+](=O)[O-])cc1)C(Cl)(Cl)Cl)c1ccc(Cl)cc1` (stereo not given), the figures for the growth inhibition in test [1] and in test [4] were 94% (active) and 98% (active), respectively. The inhibition in test [2] was 21%; in test [3] it was 4%. Further, the outcome in test [5], in test [6], in test [7] and in test [8] was inactive.
`O=C(Nc1ccc(OC2CCN(Cc3ccc(F)cc3)C2)c(Cl)c1)c1ccoc1` (stereo not given): the growth inhibition in test [1] and in test [4] was 90% (active) each time. Further, the inhibition in test [2] was 13%; in test [3], 2%. In addition, the outcome in test [5], in test [6], in test [7] and in test [8] was inactive.
Consider `CCc1cccc2c(C#N)cn(CC(=O)Nc3ccc(OC)cc3)c12`, for which the growth inhibition in test [1] was 76% (active); in test [4], 97% (active). Besides, the values for the inhibition in test [2] and in test [3] were -13% and -3%, respectively. Moreover, the outcome in test [5], in test [6], in test [7] and in test [8] was inactive.
Take `Cc1ccc(CN2CCN(c3cc4c(cc3Cl)CCN4C(=O)Cc3ccc(NC(=O)c4ccc(C(F)(F)F)cc4)cc3)CC2)cc1`: the growth inhibition was -8% in test [1] and 88% (active) in test [4]. In addition, the inhibition was 15% in test [2] and 4% in test [3]. Besides, the result in test [5], in test [6], in test [7] and in test [8] was inactive.
With `Cc1ccccc1OCCCN1CCN(CC(c2ccc(F)cc2)N2CCN(C(C)C)CC2)CC1` (stereo not given), the growth inhibition is 64% (active) in test [1] and 99% (active) in test [4]. The results for the inhibition in test [2] and in test [3] were 20% and 2%, respectively. Besides, the outcome in test [5], in test [6], in test [7] and in test [8] was inactive.
Regarding `COc1cc2ccccc2c(CNCCCCCCNCc2c(OC)c(OC)cc3ccccc23)c1OC`, the growth inhibition in test [1] is 89% (active); in test [4], 95% (active). Also, the figures for the inhibition in test [2] and in test [3] were 100% (active) and -4%, respectively. For the same compound, the result in test [5], in test [6], in test [7] and in test [8] was inactive.
Turning to `CCC(CC)(CCC#N)CN(C[C@@H](O)[C@H](Cc1ccccc1)NC(=O)OC(C)(C)C)S(=O)(=O)c1ccc(OC)cc1`, the growth inhibition is 66% (active) in test [1] and 82% (active) in test [4]. For the same compound, the inhibition in test [2] is -12%; in test [3], 0%. Besides, the outcome in test [5], in test [6], in test [7] and in test [8] was inactive.
Turning to `O=C(N[C@@H](Cc1ccccc1)[C@H](O)CNC1CCCc2ccccc21)c1cc(C2CCCC2)cc(N2CCCC2=O)c1` (stereo not given in full), the growth inhibition in test [1] is 99% (active); in test [4], 97% (active). Also, the results for the inhibition in test [2] and in test [3] were 31% and -7%, respectively. The result in test [5], in test [6], in test [7] and in test [8] was inactive.
Take `Cc1cccc2[nH]c(-c3ccc(-c4ccc(CN5CCN(CCO)CC5)cc4)cc3)nc12`: the growth inhibition in test [1] is 97% (active); in test [4], 100% (active). Further, the inhibition in test [2] was 20%; in test [3], -4%. The result in test [5], in test [6], in test [7] and in test [8] was inactive.
With `CN1CCC(c2c[nH]c3ccc(NC(=O)Nc4ccc(-c5ccncc5)c(Cl)c4Cl)cc23)CC1`, the growth inhibition in test [1] is 19%; in test [4], 102% (active). Besides, the values for the inhibition in test [2] and in test [3] were 27% and -1%, respectively. Besides, the outcome in test [5], in test [6], in test [7] and in test [8] was inactive.
With `CCCCc1cc(NCc2ccncc2)nc(Nc2ccc(OC)cc2)n1`, the growth inhibition is 22% in test [1] and 93% (active) in test [4]. The figures for the inhibition in test [2] and in test [3] were 11% and 0%, respectively. Besides, the outcome in test [5], in test [6], in test [7] and in test [8] was inactive.
For `CCc1cc2c(O)c([N+](=O)[O-])c(=O)oc2cc1OCCCCCOc1cc2oc(=O)c([N+](=O)[O-])c(O)c2cc1CC`, the growth inhibition in test [1] was 0%; in test [4] it was 99% (active). In addition, the values for the inhibition in test [2] and in test [3] were 11% and -1%, respectively. The outcome in test [5], in test [6], in test [7] and in test [8] was inactive.
In the case of `c1cc(CN2CCN(c3ccncc3)CC2)cc(-c2ccc(-c3nc4ccccc4[nH]3)cc2)c1`, the growth inhibition in test [1] and in test [4] was 100% (active) in each case. Also, the inhibition is 60% (active) in test [2] and -11% in test [3]. The result in test [5], in test [6], in test [7] and in test [8] was inactive.
For the compound `Oc1cccc2c1CC(NCc1ccccc1)CC2` (stereo not given), the growth inhibition in test [1] was 24%; in test [4] it was 90% (active). Besides, the inhibition in test [2] is 4%; in test [3] it was 6%. Also, the result in test [5], in test [6], in test [7] and in test [8] was inactive.
With `COc1ccc2nccc(NN=Cc3ccccc3Cl)c2c1`, the growth inhibition in test [1] is 99% (active); in test [4], 100% (active). Also, the inhibition in test [2] is 29%; in test [3] it was -4%. Further, the result in test [5], in test [6], in test [7] and in test [8] was inactive.

In general, inhibition refers to the change of the read-out against control, counted positive when it falls.
